{"source": "the supplement of paper PMC8728848", "binders": {"B1": {"name": "SP16663B-bot-321-25-321 (Bacteroides ovatus) (protein)", "chain": "DDDDEVTMNSKFYLSTKVFPVDSYEASLSVILKDNSVVVNELQPNYRFVACATERLSKDVKITADSDDNLVSAYNKANDTEYNILPAENYSFTNKTVTIENGESVSGDSIKIELLNVGSLTTEGGYLLPVTISSIEGNNLDALSSNRGVVYLKIQNIHVNVESGQPAEGTLIADRSGWTVKVAPTTRGDAKNLIDGTNSDVARDGGAEYWLTVDIGKVQTLTGIRNKCYASSYSPTAVEVFTSSDGAKWKSIGAVTISKSGTQYIKFSKAVETRYLKYYVKQGPNTVSLTEFDLYAK"}}, "assay_in_all_cases": "glycan array binding signal (z-score within array); higher = stronger binding", "settings_in_all_cases": "glycan notation: IUPAC condensed, linker removed", "key": {"[1]": {"molecular_target": "Fuc(a1-2)Gal(b1-4)Glc", "procedure,_shortened": "(§1)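 From the Consortium for Functional Glycomics database, 3228 arrays were curated, keeping only those whose protein sequence was available. Binding is given as a within-array Z-score averaged across arrays sharing a protein sequence and across linkers. Negative Z-scores can be read as non-binding.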"}, "[2]": {"molecular_target": "Fuc(a1-2)Gal(b1-4)GlcNAc", "procedure,_shortened": "as §1"}, "[3]": {"molecular_target": "Fuc(a1-2)Gal(b1-4)GlcNAc(b1-3)GalNAc", "procedure,_shortened": "as §1"}, "[4]": {"molecular_target": "Fuc(a1-2)Gal(b1-4)GlcNAc(b1-3)[Fuc(a1-3)[Gal(b1-4)]GlcNAc(b1-6)]Gal(b1-4)Glc", "procedure,_shortened": "as §1"}, "[5]": {"molecular_target": "Fuc(a1-2)Gal(b1-4)[Fuc(a1-3)]GlcNAc(b1-2)[Fuc(a1-2)Gal(b1-4)[Fuc(a1-3)]GlcNAc(b1-4)]Man(a1-3)[Fuc(a1-2)Gal(b1-4)[Fuc(a1-3)]GlcNAc(b1-2)Man(a1-6)]Man(b1-4)GlcNAc(b1-4)GlcNAc", "procedure,_shortened": "as §1"}, "[6]": {"molecular_target": "Fuc(a1-2)Gal(b1-4)[Fuc(a1-3)]GlcNAc(b1-3)Gal(b1-4)[Fuc(a1-3)]GlcNAc(b1-3)Gal(b1-4)[Fuc(a1-3)]GlcNAc", "procedure,_shortened": "as §1"}, "[7]": {"molecular_target": "Fuc(a1-2)[Gal(a1-3)]Gal(b1-3)GlcNAc(b1-6)GalNAc", "procedure,_shortened": "as §1"}, "[8]": {"molecular_target": "Fuc(a1-2)[Gal(a1-3)]Gal(b1-4)GlcNAc(b1-3)[Fuc(a1-2)[Gal(a1-3)]Gal(b1-4)GlcNAc(b1-6)]GalNAc", "procedure,_shortened": "as §1"}, "[9]": {"molecular_target": "Fuc(a1-2)[GalNAc(a1-3)]Gal(b1-3)GlcNAc", "procedure,_shortened": "as §1"}, "[10]": {"molecular_target": "Fuc(a1-2)[GalNAc(a1-3)]Gal(b1-4)GlcNAc(b1-2)Man", "procedure,_shortened": "as §1"}, "[11]": {"molecular_target": "Fuc(a1-2)[GalNAc(a1-3)]Gal(b1-4)[Fuc(a1-3)]GlcNAc(b1-3)GalNAc", "procedure,_shortened": "as §1"}, "[12]": {"molecular_target": "Fuc(a1-3)[Gal(b1-4)]Glc6S", "procedure,_shortened": "as §1"}, "[13]": {"molecular_target": "Fuc(a1-3)[Gal(b1-4)]GlcNAc(b1-2)Man", "procedure,_shortened": "as §1"}, "[14]": {"molecular_target": "Fuc(a1-4)GlcNAc", "procedure,_shortened": "as §1"}, "[15]": {"molecular_target": "Gal(a1-3)Gal(b1-3)GlcNAc", "procedure,_shortened": "as §1"}, "[16]": {"molecular_target": "Gal(b1-4)GlcNAc(b1-2)Man(a1-6)Man(b1-4)GlcNAc(b1-4)GlcNAc", "procedure,_shortened": "as §1"}, "[17]": {"molecular_target": "Gal(b1-4)GlcNAc(b1-3)Gal(b1-4)GlcNAc(b1-3)[Gal(b1-4)GlcNAc(b1-3)Gal(b1-4)GlcNAc(b1-6)]GalNAc", "procedure,_shortened": "as §1"}, "[18]": {"molecular_target": "GalNAc(a1-3)GalNAc", "procedure,_shortened": "as §1"}, "[19]": {"molecular_target": "GalNAc(b1-4)GlcNAc", "procedure,_shortened": "as §1"}, "[20]": {"molecular_target": "GalNAc(b1-4)GlcNAc(b1-2)Man", "procedure,_shortened": "as §1"}, "[21]": {"molecular_target": "GalNAc(b1-4)GlcNAc6S", "procedure,_shortened": "as §1"}, "[22]": {"molecular_target": "GalNAc3S(b1-4)GlcNAc3S", "procedure,_shortened": "as §1"}, "[23]": {"molecular_target": "Glc(b1-4)Glc", "procedure,_shortened": "as §1"}, "[24]": {"molecular_target": "GlcA(b1-6)Gal", "procedure,_shortened": "as §1"}, "[25]": {"molecular_target": "GlcNAc(b1-3)Gal(b1-4)GlcNAc(b1-3)Gal(b1-4)GlcNAc(b1-2)[GlcNAc(b1-3)Gal(b1-4)GlcNAc(b1-3)Gal(b1-4)GlcNAc(b1-6)]Man(a1-6)[GlcNAc(b1-3)Gal(b1-4)GlcNAc(b1-3)Gal(b1-4)GlcNAc(b1-2)Man(a1-3)]Man(b1-4)GlcNAc(b1-4)[Fuc(a1-6)]GlcNAc", "procedure,_shortened": "as §1"}, "[26]": {"molecular_target": "GlcNAc(b1-3)Gal(b1-4)GlcNAc(b1-3)Gal(b1-4)GlcNAc(b1-3)Gal(b1-4)GlcNAc(b1-2)[GlcNAc(b1-3)Gal(b1-4)GlcNAc(b1-3)Gal(b1-4)GlcNAc(b1-3)Gal(b1-4)GlcNAc(b1-6)]Man(a1-6)[GlcNAc(b1-3)Gal(b1-4)GlcNAc(b1-3)Gal(b1-4)GlcNAc(b1-3)Gal(b1-4)GlcNAc(b1-2)Man(a1-3)]Man(b1-4)GlcNAc(b1-4)[Fuc(a1-6)]GlcNAc", "procedure,_shortened": "as §1"}, "[27]": {"molecular_target": "GlcNAc(b1-3)Gal(b1-4)GlcNAc(b1-3)GalNAc", "procedure,_shortened": "as §1"}, "[28]": {"molecular_target": "GlcNAc(b1-3)[GlcNAc(b1-4)][GlcNAc(b1-6)]GlcNAc", "procedure,_shortened": "as §1"}, "[29]": {"molecular_target": "GlcNAc(b1-6)Gal(b1-4)GlcNAc", "procedure,_shortened": "as §1"}, "[30]": {"molecular_target": "Man(a1-3)[Man(a1-6)]Man(b1-4)GlcNAc(b1-4)[Fuc(a1-6)]GlcNAc", "procedure,_shortened": "as §1"}}, "note": "Shown is part of a subset that was picked to be rich in the strongest signals."}
{"binder": "B1", "values": [{"measurement": "glycan array binding signal (z-score)", "setting": "[1]", "value": -0.653}, {"measurement": "glycan array binding signal (z-score)", "setting": "[2]", "value": -0.156}, {"measurement": "glycan array binding signal (z-score)", "setting": "[3]", "value": -0.106}, {"measurement": "glycan array binding signal (z-score)", "setting": "[4]", "value": -0.632}, {"measurement": "glycan array binding signal (z-score)", "setting": "[5]", "value": -0.394}, {"measurement": "glycan array binding signal (z-score)", "setting": "[6]", "value": -0.007}, {"measurement": "glycan array binding signal (z-score)", "setting": "[7]", "value": -0.437}, {"measurement": "glycan array binding signal (z-score)", "setting": "[8]", "value": 1.9}, {"measurement": "glycan array binding signal (z-score)", "setting": "[9]", "value": 0.071}, {"measurement": "glycan array binding signal (z-score)", "setting": "[10]", "value": 1.04}, {"measurement": "glycan array binding signal (z-score)", "setting": "[11]", "value": 0.604}, {"measurement": "glycan array binding signal (z-score)", "setting": "[12]", "value": 1.36}, {"measurement": "glycan array binding signal (z-score)", "setting": "[13]", "value": 0.558}, {"measurement": "glycan array binding signal (z-score)", "setting": "[14]", "value": 21.5}, {"measurement": "glycan array binding signal (z-score)", "setting": "[15]", "value": 0.607}, {"measurement": "glycan array binding signal (z-score)", "setting": "[16]", "value": -0.62}, {"measurement": "glycan array binding signal (z-score)", "setting": "[17]", "value": 1.04}, {"measurement": "glycan array binding signal (z-score)", "setting": "[18]", "value": -0.141}, {"measurement": "glycan array binding signal (z-score)", "setting": "[19]", "value": 1.29}, {"measurement": "glycan array binding signal (z-score)", "setting": "[20]", "value": 1.72}, {"measurement": "glycan array binding signal (z-score)", "setting": "[21]", "value": -0.779}, {"measurement": "glycan array binding signal (z-score)", "setting": "[22]", "value": -0.087}, {"measurement": "glycan array binding signal (z-score)", "setting": "[23]", "value": 0.122}, {"measurement": "glycan array binding signal (z-score)", "setting": "[24]", "value": 0.013}, {"measurement": "glycan array binding signal (z-score)", "setting": "[25]", "value": 2.65}, {"measurement": "glycan array binding signal (z-score)", "setting": "[26]", "value": 1.28}, {"measurement": "glycan array binding signal (z-score)", "setting": "[27]", "value": -0.536}, {"measurement": "glycan array binding signal (z-score)", "setting": "[28]", "value": -0.112}, {"measurement": "glycan array binding signal (z-score)", "setting": "[29]", "value": 1.33}, {"measurement": "glycan array binding signal (z-score)", "setting": "[30]", "value": 0.967}]}
